# Reference: PubChem BioAssay (NCI)
# This is part of a sample that, as a whole, favours compounds with a hit. Of some 83,000 tested, about 20% had one in any assay.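 The test compound was applied at a single concentration to cells in 96-well plates for 48 hours, and percent growth was recorded.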 Unmarked numbers belong to inactive results. Calls of active or inactive are those of the source. How the source made its calls: active means growth percent below 10; inactive means the rest.
# Tested on: HL-60(TB) leukemia
# Assay: NCI-60 one-dose screen, 48 h (100 = growth as untreated, 0 = no growth, -100 = all killed)
# Details: 10 µM unless noted
row,Compound,growth
1,Oc1ccccc1-c1nc2ccccn2c1NCCN1CCOCC1,102%
2,O=C(CSc1nnc(-c2ccc(Cl)c(Cl)c2)n1-c1ccccc1)Nc1ccc(C(=O)/C=C/c2ccc(Cl)cc2)cc1,81.8%
3,CCN(CC)CCCC(C)Nc1c2c(nc3ccc(OC)cc13)CCCC2 (centres undefined),80.3%
4,CCOC(=O)/C=C1\S/C(=N\Nc2cc(=O)[nH]c3ccc(Br)cc23)N(c2ccccc2)C1=O,-12.1% (active)
5,Cc1cccc(N2C(=O)/C(=C/C(Cl)=C/c3ccc([N+](=O)[O-])cc3)SC2=S)c1C,-13.3% (active)
6,CCOC(=O)c1cc(C(=O)c2cc(OC)cc(OC)c2)n2nc(C)ccc12,-16.5% (active)
7,COc1ccc([C@H]2c3[nH]c4ccccc4c3C[C@H]3C(=O)N(CCCCCCC(=O)NO)CC(=O)N23)cc1,5.31% (active)
8,CCOC(CNCc1cc(C)c2[nH]c3ccccc3c2c1C)OCC,86%
9,CN(C)c1ccc(-c2ccc3c(c2)c(-c2ccccc2)nc(=O)n3C)cn1,43.5%
10,C=C1C(=O)O[C@H]2[C@H]1CC/C(COC(=O)c1c[nH]c3ccccc13)=C\CC[C@@]1(C)O[C@@H]21,-25.9% (active)
11,COc1cc(N2CCC(N(C)C)CC2)ccc1Nc1ncc(Cl)c(Nc2ccccc2P(C)(C)=O)n1,10%
12,C[N+]1=C(/C=C/c2ccc(O)c3ncccc23)C(C)(C)c2ccccc21,32.5%
13,O=C(O)c1ccc2c(c1)nc(Nc1cccc(Cl)c1)c1ccncc12,-28.6% (active)
14,c1ccc2c(c1)oc1cc3c(cc12)nnc1cccn13,108%
15,COc1ccc(C2CC(c3ccc(OC)cc3OC)=NN2c2ccc(S(N)(=O)=O)cc2)cc1 (centres undefined),61.2%
16,COc1cc([C@@H]2c3cc4c(cc3[C@H](O)[C@H]3COC(=O)[C@H]23)OCO4)cc(OC)c1OC,-50.2% (active)
17,CC(=O)/C(N=Nc1ccc(S(=O)(=O)c2ccc(N=N/C(C(C)=O)=C(/C)O)cc2)cc1)=C(\C)O,88.5%
18,COc1cc2cc(NCc3ccc(OC(F)F)cc3)nc(C)c2cc1OC,38.7%
19,CC(=O)c1cnc2ccc(-c3cc(Cl)c(O)c(Cl)c3)nc2c1NC1CCC(CN(C)C)CC1 (centres undefined),-14.8% [2.5 µM] (active)
20,Nc1cc2c(cc1Cl)C(=O)c1ccccc1C2=O,81%
21,Nc1nn2cc(-c3ccc(Cl)s3)nc2c2ccccc12,54.7%
22,O=c1[nH]c(=O)n(C2C[C@@H](O)[C@@H](CO)O2)cc1F (some centres undefined),27.1%
23,Cc1nc(N)nc(SCc2ccccc2)c1Br,53.2%
24,CNCC[C@H](Oc1cccc2ccccc12)c1cccs1,85.5%
